In PubChem BioAssay one finds growth inhibition, inhibition and outcome data, which are given here for 20 compounds.

Values without a mark were called inactive. For some of these results: Entries with a potency or affinity are not part of this list. Calls of active or inactive are those of the source. Unless noted, no rule for the calls is given here.

Assay [1] is described as follows: antimalarial activity against Dd2 strain (AID 2302;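 active = growth inhibition above 50% at the single 2 µM test dose, taken to imply half-maximal potency below 2 µM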;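 also: 0% = DMSO untreated growth and 100% = chloroquine plus artemisinin killed control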). The following applies: P. falciparum Dd2 in RBCs, LDH growth readout, 72 h; at 2 µM; stronger effect = higher value.
Assay [2] in a line: human hepatoma cell viability loss – ATP luminescence, cytotoxicity control for P. falciparum antimalarial project, primary screen (AID 2303;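 active = inhibition above 50%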;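 also: 0% = DMSO wells and 100% = digitonin-killed cells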). The following applies: HepG2 viability, 24-48 h, at 10 µM, stronger effect = higher value.
Assay [3] has as its target L-lactate dehydrogenase (Plasmodium falciparum (isolate CDC / Honduras)) (UniProt Q27743). Kind of assay: PfLDH activity inhibition – cell lysate, 3D7 strain, counter-screen for P. falciparum growth inhibition project (AID 2304).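 Also: 0% = vehicle and 100% = reference inhibitor.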 The following applies: P. falciparum 3D7 crude extract, LDH APAD/NBT absorbance; at 2 µM; stronger effect = higher value.
Assay [4] can be described thus: inhibition of 3D7 malaria parasite growth – strain 3D7 (AID 2306).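 Also: 0% = DMSO wells and 100% = chloroquine plus artemisinin control wells.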 The following applies: P. falciparum 3D7 erythrocytic growth, LDH absorbance, 72 h; at 2 µM; stronger effect = higher value.
Assay [5] addresses Calcium-dependent protein kinase 1 (Plasmodium falciparum (isolate 3D7)) (UniProt P62344). Kind of assay: PfCDPK1 kinase inhibitors, biochemical, TCAMS library (AID 1159585; cut-off not given, nearly all actives have IC50 up to about 0.98 µM;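 also: inhibitors leave more ATP so luminescence rises with inhibition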). The following applies: recombinant PfCDPK1, Kinase-Glo ATP depletion luminescence. A general note: In Kinase-Glo more light means more ATP remaining.
Assay [6] addresses Plasmodium falciparum protein kinase 6 (PK6, PF3D7_1337100) (UniProt Q8IDW1). Kind of assay: PfPK6 kinase inhibitors, biochemical, TCAMS library (AID 1159586). Particulars: recombinant PfPK6, Kinase-Glo ATP depletion luminescence.
For assay [7], the target named is Protein kinase 7 (PK7), Plasmodium falciparum 3D7 (PF3D7_0213400) (UniProt Q7YTF7). Kind of assay: inhibition of Plasmodium PK7 catalytic activity – biochemical, TCAMS antimalarial set, Kinase-Glo luminescence (AID 1159587). Particulars: recombinant PfPK7, Kinase-Glo ATP depletion luminescence.
Sequence of Protein kinase 7 (PK7), Plasmodium falciparum 3D7 (PF3D7_0213400) (Q7YTF7 1-343): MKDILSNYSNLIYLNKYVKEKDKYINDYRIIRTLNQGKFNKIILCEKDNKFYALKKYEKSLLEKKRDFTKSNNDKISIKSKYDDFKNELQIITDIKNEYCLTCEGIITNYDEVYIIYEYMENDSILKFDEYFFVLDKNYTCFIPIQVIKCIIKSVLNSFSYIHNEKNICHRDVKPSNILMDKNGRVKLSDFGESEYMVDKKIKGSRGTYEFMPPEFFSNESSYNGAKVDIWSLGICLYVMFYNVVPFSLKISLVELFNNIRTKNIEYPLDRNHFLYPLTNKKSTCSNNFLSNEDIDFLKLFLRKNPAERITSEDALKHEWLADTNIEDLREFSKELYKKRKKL
For assay [8], the target named is Calcium-dependent protein kinase 4 (Plasmodium falciparum (isolate 3D7)) (UniProt Q8IBS5). Kind of assay: PfCDPK4 kinase inhibitors, biochemical, TCAMS library (AID 1159588; cut-off not given, nearly all actives have IC50 up to about 0.91 µM). The following applies: recombinant PfCDPK4, Kinase-Glo ATP depletion luminescence.
Sequence of Calcium-dependent protein kinase 4 (Plasmodium falciparum (isolate 3D7)) (Q8IBS5 whole entry, looked up): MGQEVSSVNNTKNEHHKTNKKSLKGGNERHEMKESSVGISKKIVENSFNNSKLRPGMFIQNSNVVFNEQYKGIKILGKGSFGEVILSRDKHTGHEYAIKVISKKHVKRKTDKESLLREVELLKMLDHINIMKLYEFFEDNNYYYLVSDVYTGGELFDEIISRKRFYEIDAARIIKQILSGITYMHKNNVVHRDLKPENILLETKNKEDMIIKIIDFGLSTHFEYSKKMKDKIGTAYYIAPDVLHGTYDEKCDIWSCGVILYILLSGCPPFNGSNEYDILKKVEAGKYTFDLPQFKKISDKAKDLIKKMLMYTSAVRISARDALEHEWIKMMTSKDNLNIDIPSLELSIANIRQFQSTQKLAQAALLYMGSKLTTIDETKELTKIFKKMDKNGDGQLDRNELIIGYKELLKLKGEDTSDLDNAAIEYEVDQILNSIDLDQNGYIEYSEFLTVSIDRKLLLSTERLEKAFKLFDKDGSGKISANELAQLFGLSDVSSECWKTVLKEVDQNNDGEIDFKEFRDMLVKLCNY

Sequence of Calcium-dependent protein kinase 1 (Plasmodium falciparum (isolate 3D7)) (P62344 whole entry, looked up): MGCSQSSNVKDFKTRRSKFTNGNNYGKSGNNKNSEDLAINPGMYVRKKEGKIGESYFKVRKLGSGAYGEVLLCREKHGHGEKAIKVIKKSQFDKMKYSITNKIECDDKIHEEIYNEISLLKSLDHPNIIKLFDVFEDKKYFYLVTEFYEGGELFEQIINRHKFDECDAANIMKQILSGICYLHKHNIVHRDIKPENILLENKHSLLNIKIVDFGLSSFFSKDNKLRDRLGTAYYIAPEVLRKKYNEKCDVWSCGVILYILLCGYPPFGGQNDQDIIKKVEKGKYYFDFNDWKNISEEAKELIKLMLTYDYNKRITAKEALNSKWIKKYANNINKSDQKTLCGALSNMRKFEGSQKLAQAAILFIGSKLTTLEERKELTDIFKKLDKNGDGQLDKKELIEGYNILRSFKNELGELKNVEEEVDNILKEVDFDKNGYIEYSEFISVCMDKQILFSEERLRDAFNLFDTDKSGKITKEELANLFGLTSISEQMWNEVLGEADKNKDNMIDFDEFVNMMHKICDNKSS
Sequence of L-lactate dehydrogenase (Plasmodium falciparum (isolate CDC / Honduras)) (Q27743 whole entry, looked up): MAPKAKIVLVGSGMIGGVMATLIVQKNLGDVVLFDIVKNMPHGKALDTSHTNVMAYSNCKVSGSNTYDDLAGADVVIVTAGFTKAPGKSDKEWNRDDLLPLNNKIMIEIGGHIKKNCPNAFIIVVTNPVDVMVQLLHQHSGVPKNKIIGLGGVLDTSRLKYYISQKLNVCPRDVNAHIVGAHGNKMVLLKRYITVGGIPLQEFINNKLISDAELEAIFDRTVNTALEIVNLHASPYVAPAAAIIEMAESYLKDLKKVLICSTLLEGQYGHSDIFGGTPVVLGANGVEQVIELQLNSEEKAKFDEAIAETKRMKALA
Sequence of Plasmodium falciparum protein kinase 6 (PK6, PF3D7_1337100) (Q8IDW1 1-305): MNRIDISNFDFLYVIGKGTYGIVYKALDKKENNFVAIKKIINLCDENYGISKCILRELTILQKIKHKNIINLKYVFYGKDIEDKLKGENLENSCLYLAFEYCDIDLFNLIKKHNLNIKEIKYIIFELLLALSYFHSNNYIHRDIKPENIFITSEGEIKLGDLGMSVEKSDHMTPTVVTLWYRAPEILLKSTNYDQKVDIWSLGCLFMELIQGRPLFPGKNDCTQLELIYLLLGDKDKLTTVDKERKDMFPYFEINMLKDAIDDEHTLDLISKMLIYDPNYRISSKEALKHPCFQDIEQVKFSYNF

By inhibition is commonly meant the drop in the measured response relative to a control, in per cent. On to `CN(C)CCCOc1c(C(C)(C)C)cc(-c2cc(C(C)(C)C)c(OCCCN(C)C)c(C(C)(C)C)c2)cc1C(C)(C)C`, for which the growth inhibition in assay [1] was 99% (active); in assay [4], 100% (active). Also, the inhibition is 25% in assay [2] and 0% in assay [3]. Besides, the outcome in assay [5], in assay [6], in assay [7] and in assay [8] was inactive.

For the compound `Oc1ccc(Cl)c2c1C(c1ccccc1)=NCC2`, the growth inhibition in assay [1] is 43%; in assay [4], 95% (active). Moreover, the inhibition in assay [2] is -9%; in assay [3] it was -4%. Moreover, the outcome in assay [5], in assay [6], in assay [7] and in assay [8] was inactive.

For `CCCN(CCC)S(=O)(=O)c1ccc(C(=O)N2CCC(C(=O)OCC)CC2)cc1`, the growth inhibition was 41% in assay [1] and 98% (active) in assay [4]. The inhibition was 26% in assay [2] and 1% in assay [3]. Besides, the result in assay [5], in assay [6], in assay [7] and in assay [8] was inactive.

`COc1ccc(Nc2nccc(-c3ccc4ccnc(NCCCCN)c4c3)n2)cc1`: the results for the growth inhibition in assay [1] and in assay [4] were 47% and 95% (active), respectively. The results for the inhibition in assay [2] and in assay [3] were 15% and 6%, respectively. The result in assay [5], in assay [6], in assay [7] and in assay [8] was inactive.

Regarding `CCOC(=O)c1ccc2nc(-c3ccc(C(=O)NC4CCN(Cc5ccccc5)CC4)s3)[nH]c2c1`, the growth inhibition is 95% (active) in assay [1] and 100% (active) in assay [4]. The inhibition is 32% in assay [2] and -2% in assay [3]. Besides, the outcome in assay [5], in assay [6], in assay [7] and in assay [8] was inactive.

Consider `CCOC(=O)c1[nH]c(-c2cccnc2)nc1NC(=S)NCc1ccccc1`, for which the results for the growth inhibition in assay [1] and in assay [4] were 100% (active) and 101% (active), respectively. For the same compound, the values for the inhibition in assay [2] and in assay [3] were 10% and 1%, respectively. The outcome in assay [5], in assay [6], in assay [7] and in assay [8] was inactive.

As to `O=C(/C=C/c1ccc(Cl)c(Cl)c1)N1CCC(CCCN2CCC(c3c[nH]c4ccccc34)CC2)CC1`, the figures for the growth inhibition in assay [1] and in assay [4] were 45% and 101% (active), respectively. The values for the inhibition in assay [2] and in assay [3] were 44% and -1%, respectively. Further, the outcome in assay [5], in assay [6], in assay [7] and in assay [8] was inactive.

Consider `COc1cc(NC(=O)N2CCOC(CCN3CCC(c4ccccc4)CC3)(c3ccc(Cl)c(Cl)c3)C2)cc(OC)c1OC` (stereo not given), for which the figures for the growth inhibition in assay [1] and in assay [4] were 73% (active) and 93% (active), respectively. In addition, the inhibition is 15% in assay [2] and -2% in assay [3]. Moreover, the result in assay [5], in assay [6], in assay [7] and in assay [8] was inactive.

On to `O=C(NCc1cccc(C(F)(F)F)c1)c1ccc(-c2nc3cc(F)c(F)cc3[nH]2)cc1`, for which the growth inhibition in assay [1] is 7%; in assay [4], 97% (active). For the same compound, the inhibition is -1% in assay [2] and 4% in assay [3]. Besides, the result in assay [5], in assay [6], in assay [7] and in assay [8] was inactive.

For `Cc1cc(NC(=O)c2cc(Br)ccc2Cl)n(-c2nc(C)c(C)c(=O)[nH]2)n1`, the growth inhibition is 83% (active) in assay [1] and 91% (active) in assay [4]. The inhibition in assay [2] is 54% (active); in assay [3] it was -2%. For the same compound, the outcome in assay [5], in assay [6], in assay [7] and in assay [8] was inactive.

As to `COc1ccc2nc(-c3ccccc3)cc(NCCCNc3cc(-c4ccccc4)nc4ccc(OC)cc34)c2c1`, the growth inhibition in assay [1] and in assay [4] was 99% (active) each time. Moreover, the values for the inhibition in assay [2] and in assay [3] were 100% (active) and 9%, respectively. The outcome in assay [5], in assay [6], in assay [7] and in assay [8] was inactive.

As to `O=C(NCCCCN1CCC(c2ccc3c(c2OCCN2CCCC2)CCCC3)CC1)c1ccc(-c2ccc(C(F)(F)F)cc2)cc1`, the growth inhibition in assay [1] was 81% (active); in assay [4], 100% (active). Further, the inhibition is 25% in assay [2] and -6% in assay [3]. The result in assay [5], in assay [6], in assay [7] and in assay [8] was inactive.

Take `CC(C)CNCc1cccc(-c2ccc(CN(C(=O)NCCc3ccccc3)C3CCN(Cc4ccccc4)CC3)cc2)c1`: the growth inhibition was 47% in assay [1] and 98% (active) in assay [4]. Also, the results for the inhibition in assay [2] and in assay [3] were 99% (active) and 5%, respectively. Besides, the outcome in assay [5], in assay [6], in assay [7] and in assay [8] was inactive.

With `COc1ccc(CC2(c3ccc(F)cc3)N=C(N)N(CCCc3ccc4c(c3)OCO4)C2=O)cc1` (stereo not given), the growth inhibition in assay [1] is 97% (active); in assay [4], 98% (active). The inhibition in assay [2] was 60% (active); in assay [3] it was 3%. The outcome in assay [5], in assay [6], in assay [7] and in assay [8] was inactive.

`CC[C@H](C)CNC(=O)c1cncc(-c2ccc(CN3CCC(N4CCCC4)CC3)cc2)c1`: the growth inhibition in assay [1] was 100% (active); in assay [4], 101% (active). Moreover, the inhibition in assay [2] was -8%; in assay [3], 3%. The result in assay [5], in assay [6], in assay [7] and in assay [8] was inactive.

Take `Cc1ccc2nc(C)cc(NN=Cc3ccc(Cl)cc3)c2c1`: the growth inhibition in assay [1] was 35%; in assay [4], 102% (active). The values for the inhibition in assay [2] and in assay [3] were -9% and 6%, respectively. The outcome in assay [5], in assay [6], in assay [7] and in assay [8] was inactive.

Regarding `Cc1cccc2[nH]c(-c3ccc(-c4cccc(CN5CCN(CCO)CC5)c4)cc3)nc12`, the growth inhibition in assay [1] was 55% (active); in assay [4] it was 100% (active). Besides, the inhibition was 20% in assay [2] and -3% in assay [3]. For the same compound, the outcome in assay [5], in assay [6], in assay [7] and in assay [8] was inactive.

For `O=C(/C=C/c1ccc(Cl)c(Cl)c1)NCCCCCN1CCC(NC(=O)Nc2ccc(Cl)cc2Cl)CC1`, the growth inhibition in assay [1] was 33%; in assay [4], 91% (active). The figures for the inhibition in assay [2] and in assay [3] were 96% (active) and -2%, respectively. For the same compound, the result in assay [5], in assay [6], in assay [7] and in assay [8] was inactive.

Turning to `O=C(/C=C/c1ccc(Cl)c(Cl)c1)NCCCCCN1CCN(C(=O)Nc2ccc(OC(F)F)cc2)CC1`, the growth inhibition is -2% in assay [1] and 99% (active) in assay [4]. Moreover, the inhibition is 20% in assay [2] and 4% in assay [3]. The result in assay [5], in assay [6], in assay [7] and in assay [8] was inactive.

Take `Cc1cc(N2CCCC2)nc(/N=C(\N)Nc2cccc(C(F)(F)F)c2)n1`: the growth inhibition in assay [1] is 100% (active); in assay [4] it was 101% (active). For the same compound, the inhibition is 33% in assay [2] and 1% in assay [3]. Moreover, the outcome in assay [5], in assay [6], in assay [7] and in assay [8] was inactive.
